Compound activity: PubChem, National Center for Advancing Translational Sciences (NCATS)
MCF10A rerep = inducers of DNA re-replication in MCF 10A breast cells; AID 624296; hit rate 2.9% among 350,000; MCF 10A DNA re-replication, Hoechst nuclear intensity, 48 h; Potency, µM (highest dose often 46.1 µM), for inactives: at the top dose activity, positive = re-replication, usual class: activators; note: % of control where 0% means no effect; nearly all actives have a fitted effect of over 50% in size
KB-V1 MDR tox = KB-V1 MDR subline cytotoxicity; Potency, µM (highest dose often 46.1 µM), actives largely listed as cytotoxic; AID 1347076; KB-V1 MDR cells viability, CellTiter-Glo, 72 h; hit rate 3.4% among 400,000; note: % is set by controls: 0 for no effect and ±100 for the full control effect; nearly all actives have a fitted effect of over 60% in size
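KB-V1, DMEM (no phenol red) + 10% FBS; cpd pin-transferred, titration series; 72 h, 37 degrees C; CellTiter-Glo, luminescence. Data normalized, curve-fit.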
HT1080 IDH1KD tx = kills HT-1080 cells with IDH1 knockdown | Potency, µM (titrated, usually from 46.1 µM), for the others: at the top dose activity, negative = toxicity, actives largely listed as cytotoxic | hit rate 2% among 360,000 | HT-1080 IDH1 knockdown viability, ATP luminescence, 48 h | AID 686971;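 note: 0% = DMSO wells and -100% = cell-free medium wells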
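% activity derives from luminescence (CellTiter-Glo), normalised to DMSO and no-cell wells. HT-1080-IDH1KD cells, 750/well, had 48 h compound exposure at 37 °C.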
SW480 rerep = inducers of DNA re-replication in SW480 colon cancer cells | SW480 DNA re-replication, Hoechst DNA content imaging, 48 h | hit rate 1.8% among 340,000 | Potency, µM (highest dose often 46.1 µM), without a hit: at the highest dose re-replication activation, usual class: activators | AID 624297; note: % of control where 0% means no effect; nearly all actives have a fitted effect of over 55% in size
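Treated cells incubate 48 hr (37 C, 5% CO2), are stained 40 min with Hoechst, and nuclear fluorescence is enumerated; a rise in nuclei with high DNA signal marks re-replication.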
KB-3-1 tox = KB-3-1 parental cell cytotoxicity; Potency, µM (titrated, usually from 46.1 µM), actives largely listed as cytotoxic; AID 1347075; KB-3-1 viability, CellTiter-Glo ATP luminescence, 72 h; hit rate 1.4% among 400,000; note: % is set by controls: 0 for no effect and ±100 for the full control effect; nearly all actives have a fitted effect of over 60% in size
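Screening of KB-3-1 cells (DMEM, 10% FBS, phenol-red free) ran from lowest to highest compound concentration; after 72 h at 37 °C viability was read luminescently and curves fitted.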
HT1080-NT tox = kills 2HG-producing HT-1080-NT fibrosarcoma cells; HT-1080-NT fibrosarcoma viability, CellTiter-Glo ATP luminescence, 48 h; Potency, µM (top dose mostly 46.1 µM), without a hit: top-dose activity, negative = less viability, actives largely listed as cytotoxic; AID 686970; hit rate 1.6% among 360,000;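 note: NT is the 2HG producing partner of a matched IDH1 knockdown line; 0% = DMSO-treated cells and -100% = media-only wells without cells; nearly all actives have a fitted effect of over 55% in size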
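Luminescent CellTiter-Glo readout after 48 hours of compound exposure at 37 degrees C defined viability of HT-1080-NT cells. Activity was normalized to DMSO wells and cell-free media wells; concentration-response curves were fitted and assigned curve classes.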
* marks the source's active call; other numbers are inactive results; i = inactive; u = inconclusive; x = no result shown; [ ] = remark or other dose. Most compounds without a hit are left out; they make up all but 7.9% or so of the library. Calls come from the whole dose curve; as a rule, active = well fitted curve in the direction sought with a large enough effect; inconclusive = small, poorly fitted or top-dose-only effect, or another doubt; inactive = no such curve, though single readings can be large; an effect the other way counts as inactive or inconclusive. Potency is the fitted concentration of half-maximal effect.

SMILES	MCF10A rerep	KB-V1 MDR tox	HT1080 IDH1KD tx	SW480 rerep	KB-3-1 tox	HT1080-NT tox
CC(C)COc1cccc(-c2cc(C(=O)N/N=C/c3ccncc3)c3ccccc3n2)c1	18µM*	u	18µM*	4%	u	-26%
O=C(Nc1ccnn1C1CCN(Cc2ccc(Cl)cc2)CC1)C1CCCC1	0%	x	1%	0%	x	4%
CN(Cc1nc2ccccc2c(=O)[nH]1)C(=O)c1cccc(S(=O)(=O)N2CCc3ccccc32)c1	u	16µM*	-13%	3%	i	-15%
COc1ccc(-c2noc(CN(C(=O)C(C)(C)C)C(C)C)n2)cc1	22%	21µM*	9%	-3%	i	8%
O=C(Nc1cccc(C(F)(F)F)c1)C1CCN(S(=O)(=O)c2cccnc2)CC1	0%	u	-3%	-15%	i	-1%
O=C1NC(Cc2ccccc2)c2nc3ccc(F)cc3c(=O)n2-c2ncccc21 (configuration not stated)	x	i	-8%	x	i	-2%
CCOc1cc(CN2CCCCCC2)ccc1OC	19%	i	-2%	u	i	1%
CCSc1nnc(NC(=O)CSc2nccn2-c2cccc(C)c2C)s1	24%	21µM*	-3%	2%	i	-1%
O=C(NCCC1CCCCN1S(=O)(=O)c1ccc(F)cc1)C(=O)NCc1ccncc1 (configuration not stated)	15%	i	13%	0%	i	12%
CCCN(CCC)C(=O)c1cc2c(=O)[nH]c3ccc(C)cc3c2s1	u	i	1%	-68%	i	-2%
COc1ccc(S(=O)(=O)Nc2ccccc2C(=O)Nc2nc(-c3ccc(F)cc3)cs2)cc1OC	u	15µM*	u	u	u	u
Cc1ccc(-c2nn(-c3ccccc3)cc2CNCc2ccccc2)cc1	u	i	23µM*	-10%	u	16µM*
CCOc1cc(/C=C/C(=O)c2ccc(C)cc2)ccc1OCC(=O)N(C)C	23µM*	15µM*	u	u	u	-25%
CC(NC(=O)c1ccco1)c1ccc2c(c1)OCCO2 (configuration not stated)	-4%	i	11%	-11%	i	8%
C=CC[C@@H](CC(=O)N[C@@H](CO)Cc1ccccc1)C(=O)NC[C@H](OC(=O)[C@@H](CC=C)Cc1ccc(F)cc1)c1ccccc1	u	i	23µM*	2%	u	u
O=S(=O)(Nc1nc2ccccc2nc1Cl)c1cccc(C(F)(F)F)c1	16µM*	i	u	-3%	i	u
Cc1csc(NC(=O)c2cc3c(s2)CCCCC3)n1	16µM*	u	u	12%	i	u
c1ccc(CN2CCN(c3nc(N4CCOCC4)c4ccccc4n3)CC2)cc1	16µM*	u	-14%	u	i	-3%
COc1ccc(CNC(=O)c2cc3c(=O)n(Cc4cccnc4)ccc3nc2C)cc1	x	i	x	x	i	x
COC(=O)c1ccc(NC(=O)CN2CCN(c3ccccc3C)CC2)cc1	5%	i	2%	20%	i	0%
COc1ccc(C(=O)Nc2nc3ccccc3[nH]2)cc1OC	-18%	i	u	-3%	i	3%
COc1ccc(-c2cc3c(=O)n(CC(=O)NCCCN4CCC(Cc5ccccc5)CC4)ncn3n2)cc1	-14%	i	u	5.8µM*	21µM*	u
COc1ccc(-c2cc(=O)c3c(OC)c(OC)c(OC)c(OC)c3o2)cc1OC	u	u	-22%	-81%	i	-8%
CCCCSc1cc(C)nc2ncnn12	-4%	i	4%	-5%	i	7%
COc1ccc(NC(=O)CSc2nnc(-c3ccccn3)n2-c2ccccc2)cc1OC	-4%	15µM*	-16%	-7%	i	-7%
SMILES	MCF10A rerep	KB-V1 MDR tox	HT1080 IDH1KD tx	SW480 rerep	KB-3-1 tox	HT1080-NT tox
Fc1ccc(Nc2ccc3ccccc3n2)c(F)c1	1%	i	-3%	-1%	i	-3%
Cc1ccc(C(=O)N(CC(C)C)c2nc3ccccc3s2)o1	14%	i	-17%	-2%	i	u
O=C(Cc1ccc[nH]c1=O)c1ccc(F)cc1	x	i	x	x	i	x
O=C(COC(=O)c1ccc([N+](=O)[O-])o1)NC1CCCC1	-1%	u	3%	-3%	i	2%
C/C(Cl)=C\C[N+](C)(C)CC(=O)OCCc1ccccc1	1%	i	8%	-9%	i	1%
CCN(CC)c1ccc(NC(=O)CCCCCN2C(=O)c3ccccc3C2=O)cc1	5%	4.6µM*	-11%	-3%	i	-6%
CC(C)(C)c1ccc(S(=O)(=O)Nc2cccc(C3OCCCO3)c2)cc1	-1%	15µM*	-8%	-3%	i	-2%
O=c1n(-c2ccccc2)c(=O)n2n1CCCC2	u	i	-2%	16µM*	i	7%
COc1ccc(OCCSc2nnc(CCNC(=O)c3ccc(OC)cc3)n2C)cc1	4%	18µM*	-18%	-1%	i	4%
Cc1cccc(C)c1NC(=O)COC(=O)C1Cc2ccccc2CN1C(=O)c1ccccc1 (configuration not stated)	0%	8.2µM*	10%	0%	i	-1%
C=CCSc1nc2ccccc2n1C(=O)/C=C/c1ccc(OC)c(OC)c1	4.1µM*	i	2.5µM*	u	u	u
COc1cc2cc(C)c3nnc(SCC(=O)Nc4cc(C)on4)n3c2cc1OC	-1%	i	1%	-16%	i	6%
Cc1ccc(SCCC(=O)Nc2ccccc2C(=O)NC(C)C)cc1	-16%	2.9µM*	1%	u	i	-7%
CC(C)CCCCCCCCCCCCC(=O)NCC(=O)NC1C(O)C(O)C(Nc2ncnc3nc[nH]c23)OC1C(O)CO (configuration not stated)	0%	0.16µM*	0.16µM*	u	0.18µM*	u
CCOC(=O)c1c(NC(=O)c2ccc(S(=O)(=O)N3CCC(C)CC3)cc2)sc2c1CCN(C(C)C)C2	x	i	x	x	i	x
O=C(Cc1ccccc1)Nc1ccc(NC(=O)c2cccs2)c(Cl)c1	-2%	21µM*	13%	4%	i	13%
Cc1ccccc1-n1ncc2c(SCC(=O)NCc3cccs3)ncnc21	13µM*	7.3µM*	21µM*	21µM*	5.2µM*	u
CC1CCCN(C(=O)c2ccc(OC3CCN(CCc4ccccc4)CC3)cc2)C1 (configuration not stated)	u	i	-1%	u	i	-5%
N[C@@H](Cc1ccc(O)cc1)C(=O)NO	x	x	17%	x	x	7%
